Among the data in PubChem BioAssay (NCATS) are Potency and activity, negative = cell killing values, retold here.

The structures appear in SMILES notation. Values joined by “and” are separate entries in the source; they are usually repeats but may differ in a detail not shown here. Equal values may be shown once. Inconclusive results are not listed. The source holds several records for some structures; these can differ, active in one and inactive in another. Active and inactive are the calls of the source. The call rests on the fitted dose curve; in most records, active means well fitted curve in the direction sought with a large enough effect; inconclusive means small, poorly fitted or top-dose-only effect, or another doubt; inactive means no such curve, though single readings can be large; an effect the other way counts as inactive or inconclusive.

Experiment [1] deals with MCC-26. Put plainly: qHTS assay to identify novel small-molecules to repurpose for Merkel cell carcinoma treatment (AID 1296009). Further: nearly all actives have a fitted effect of over 60% in size. Further: potency means the concentration at half of the fitted maximal effect. The note with it: MCC and control cell lines, CellTiter-Glo viability, 72 h; series mostly up to 46 µM. In a few lines: (§1)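 After compound transfer in DMSO, plates were kept 72 hr at 37 degree celsius. Luminescent ATP signal from CellTiter-Glo served as viability measure, normalized against DMSO and no-cell controls.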
In general terms: In qHTS, concentration-response curves come from the screen itself.

Experiment [2] concerns MKL-1. The experiment is described as above. The note with it: MCC and control cell lines, CellTiter-Glo viability, 72 h; series mostly up to 46 µM. In a few lines: as §1
For orientation: ATP-based viability assays read luminescence as a measure of living cells.

Experiment [3] concerns MKL-2. Described as above. The note with it: MCC and control cell lines, CellTiter-Glo viability, 72 h; series mostly up to 46 µM. Summed up: as §1
The test system of experiment [4] is UISO. The experiment is described as above. The note with it: MCC and control cell lines, CellTiter-Glo viability, 72 h; series mostly up to 46 µM. In a few lines:
as §1

In experiment [5] the test system is WaGa. The description is as above. The note with it: MCC and control cell lines, CellTiter-Glo viability, 72 h; series mostly up to 46 µM. In a few lines:
as §1

Experiment [6] relates to C33A. Put plainly: Primary qHTS to identify gynecologic anti-cancer compounds using libraries of approved drugs and bioactive compounds (AID 1345084). Further: nearly all actives have a fitted effect of over 55% in size. Further: potency means the concentration at half of the fitted maximal effect. The note with it: Gynecologic cancer cell panel viability, ATPlite luminescence, 48 h; series mostly up to 57.5 µM. Summed up:
(§2)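 Cytotoxicity screen measuring ATP content by luciferase luminescence. Each compound is applied at five concentrations for 48 h at 37 C with 5% CO2.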

Experiment [7] relates to CASKI. Described as above. The note with it: Gynecologic cancer cell panel viability, ATPlite luminescence, 48 h; series mostly up to 57.5 µM. Summed up: as §2
Experiment [8] deals with Es-2. The experiment is described as above. The note with it: Gynecologic cancer cell panel viability, ATPlite luminescence, 48 h; series mostly up to 57.5 µM. In a few lines:
as §2

Experiment [9] relates to HeLa. The description is as above. The note with it: Gynecologic cancer cell panel viability, ATPlite luminescence, 48 h; series mostly up to 57.5 µM. Summed up: as §2
The subject of experiment [10] is Hek293T. The experiment is described as above. The note with it: Gynecologic cancer cell panel viability, ATPlite luminescence, 48 h, control line for the selectivity index; series mostly up to 57.5 µM. Summed up: as §2
For experiment [11], the system named is JEG-3. Described as above. The note with it: Gynecologic cancer cell panel viability, ATPlite luminescence, 48 h; series mostly up to 57.5 µM. Summed up: as §2
In experiment [12] the test system is OV90. The description is as above. The note with it: Gynecologic cancer cell panel viability, ATPlite luminescence, 48 h; series mostly up to 57.5 µM. In a few lines: as §2
Experiment [13] has as its system PA-1. The experiment is described as above. The note with it: Gynecologic cancer cell panel viability, ATPlite luminescence, 48 h; series mostly up to 57.5 µM. Summed up:
as §2

For experiment [14], the system named is SKOV3. Described as above. The note with it: Gynecologic cancer cell panel viability, ATPlite luminescence, 48 h; series mostly up to 57.5 µM. In a few lines: as §2
In experiment [15] the test system is Tov-21-G. The description is as above. The note with it: Gynecologic cancer cell panel viability, ATPlite luminescence, 48 h; series mostly up to 57.5 µM. In a few lines:
as §2

Experiment [16] relates to Tov112D. The experiment is described as above. The note with it: Gynecologic cancer cell panel viability, ATPlite luminescence, 48 h; series mostly up to 57.5 µM. In a few lines:
as §2

The nature of experiment [17]: Drug repurposing screens with cells derived from glioblastoma tumor samples (AID 1345199). Further: nearly all actives have a fitted effect of over 40% in size. The note with it: GBM patient neurospheres viability, ATP luminescence, 48 h. In a few lines:
(§3)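 Four patient lines of CD133+ GBM neurospheres were screened at several concentrations; hits were retested in those lines plus three slower-growing GBM lines, using 48-hour treatment and ATP-based viability.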

Experiment [18] relates to astro. The description is as above. The note with it: viability, ATP luminescence, 48 h; series mostly up to 45.9 µM. Summed up: as §3
Experiment [19] relates to CAOV3. The experiment is described as follows: Primary qHTS to identify gynecologic anti-cancer compounds using libraries of approved drugs and bioactive compounds (AID 1345084). Further: nearly all actives have a fitted effect of over 55% in size. Further: potency means the concentration at half of the fitted maximal effect. The note with it: Gynecologic cancer cell panel viability, ATPlite luminescence, 48 h; series mostly up to 57.5 µM. Summed up: as §2
[20] abbreviates: at 45.9 µM (top of the series), tumour line B.
Setting [21] is: at 45.9 µM (top of the series), tumour line D.
Setting [22] is: at 46 µM (top of the series), tumour line A.
[23] abbreviates: at 46.1 µM (top of the series), tumour line C.
On the % scale 0 is the no-effect control and ±100 the full control effect.

As for `Cc1cccc(Nc2cc(Cl)nc(SCC(=O)O)n2)c1C`, the Potency result in [1], in [2], in [3], in experiment [4], in experiment [5] and in [6] was “inactive” in each case. Moreover, the Potency entry in experiment [7], in experiment [8], in experiment [9], in [10], in experiment [11] and in experiment [12] was “inactive” each time. Further, the Potency result in experiment [13], in [14], in [15], in experiment [16] and in [18] was “inactive” throughout. For the same compound, the activity, negative = cell killing was -5.07% (inactive) in [17] (setting [20]), -15.1% (inactive) in experiment [17] (setting [21]), -33.3% (inactive) in [17] (setting [22]) and 0.18% (inactive) in [17] (setting [23]).
Consider `Cc1cccc(C)c1NC(=O)CN(CC(=O)O)CC(=O)O`, for which the Potency entry in experiment [1], in [2], in experiment [3], in [4], in [5] and in [6] was “inactive” each time. In addition, the Potency result in experiment [7], in [8], in [9], in experiment [10], in experiment [11] and in experiment [12] was “inactive” in each case. In addition, the Potency result in [13], in experiment [14], in [15], in experiment [16] and in experiment [18] was “inactive” each time. For the same compound, the activity, negative = cell killing in [17] (setting [20]) was 1.75% (inactive); in [17] (setting [21]) it was -3.71% (inactive); in [17] (setting [22]) it was -11.4% (inactive); in [17] (setting [23]), -3.39% (inactive).
For `NC(=O)N/N=C/c1ccc([N+](=O)[O-])o1`, the Potency result in experiment [1], in [4], in [6], in [19], in experiment [7] and in experiment [10] was “inactive” throughout. For the same compound, the Potency result in [12], in [13], in experiment [16] and in [18] was “inactive” throughout. The Potency in experiment [2] was 24.3 µM (active); in experiment [3] it was 15.4 µM (active); in experiment [5], 38.6 µM (active); in experiment [8], 31.6 µM (active) and inactive; in experiment [9], 31.6 µM (active); in [14] it was 14.1 µM (active) and inactive. For the same compound, the Potency in [15] is 39.8 µM (active) and inactive. Also, the activity, negative = cell killing in experiment [17] (setting [20]) is 2.52% (inactive); in [17] (setting [21]) it was -11.8% (inactive); in experiment [17] (setting [22]), -13.9% (inactive); in [17] (setting [23]), 14.2% (inactive).
Turning to `CC(=O)Nc1ccc(/C=N/NC(N)=S)cc1`, the Potency entry in [1], in experiment [2], in experiment [3], in experiment [4], in experiment [5] and in experiment [6] was “inactive” each time. Besides, the Potency result in experiment [19], in experiment [7], in [8], in experiment [9], in [10] and in experiment [11] was “inactive” throughout. Also, the Potency entry in experiment [12], in experiment [13], in [15], in experiment [16] and in experiment [18] was “inactive” in each case. Moreover, the activity, negative = cell killing is -6.76% (inactive) and -4.79% (inactive) in experiment [17] (setting [20]); -13.7% (inactive) and -15.9% (inactive) in [17] (setting [21]); -28.2% (inactive) in [17] (setting [22]); -27.6% (inactive) and -20.2% (inactive) in [17] (setting [23]).
Turning to `COc1cc(C)c(Cc2cnc(N)nc2N)cc1OC`, the Potency result in experiment [1], in experiment [2], in experiment [3], in [4], in experiment [5] and in experiment [6] was “inactive” throughout. The Potency entry in [19], in experiment [7], in experiment [8], in experiment [9], in [10] and in experiment [11] was “inactive” throughout. The Potency result in experiment [12], in experiment [13], in [14], in experiment [15], in [16] and in experiment [18] was “inactive” throughout. Besides, the activity, negative = cell killing in experiment [17] (setting [20]) is -4.72% (inactive); in [17] (setting [21]), -19.5% (inactive); in experiment [17] (setting [23]), -26.1% (inactive).
